Screening results from PubChem.
NR5A2 inv ag = NR5A2 inverse agonism in reporter assay; inhibition, % at 3.6 µM; HEK293T StAR-luciferase reporter, LRH-1 transfected, 24 h; hit rate 0.13% among 360,000; O00482;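 active = inhibition above the mean inhibition of all tested compounds plus 3 SD, cut at about 73% in these data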;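 note: 0% = DMSO wells and 100% = reporter-only cells lacking LRH-1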
NCOA2 inhibitor = human SRC2 (NCOA2) inhibition. Q15596. HEK293 GAL4-SRC2 luciferase reporter, luminescence. inhibition, % at 9 µM. hit rate 0.17% among 370,000. AID 651957;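 active = inhibition above the mean inhibition of all tested compounds plus 3 SD, set per campaign, cut at about 52% in these data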;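 note: 0% = DMSO treated cells and 100% = cells given Gossypol at 36 µM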
NCOA1 inh = human NCOA1 inhibition | HEK293 GAL4-SRC1 luciferase reporter, luminescence | inhibition, % at 3.6 µM | hit rate 0.12% among 360,000 | AID 588354;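 active = inhibition above the campaign mean plus 3 SD, with each screening campaign given its own cutoff, cut at about 60% in these data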;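 note: 0% = DMSO treated cells and 100% = gossypol at 36 µM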
Target sequence (Q15788 whole entry, looked up, the tested form may be a part): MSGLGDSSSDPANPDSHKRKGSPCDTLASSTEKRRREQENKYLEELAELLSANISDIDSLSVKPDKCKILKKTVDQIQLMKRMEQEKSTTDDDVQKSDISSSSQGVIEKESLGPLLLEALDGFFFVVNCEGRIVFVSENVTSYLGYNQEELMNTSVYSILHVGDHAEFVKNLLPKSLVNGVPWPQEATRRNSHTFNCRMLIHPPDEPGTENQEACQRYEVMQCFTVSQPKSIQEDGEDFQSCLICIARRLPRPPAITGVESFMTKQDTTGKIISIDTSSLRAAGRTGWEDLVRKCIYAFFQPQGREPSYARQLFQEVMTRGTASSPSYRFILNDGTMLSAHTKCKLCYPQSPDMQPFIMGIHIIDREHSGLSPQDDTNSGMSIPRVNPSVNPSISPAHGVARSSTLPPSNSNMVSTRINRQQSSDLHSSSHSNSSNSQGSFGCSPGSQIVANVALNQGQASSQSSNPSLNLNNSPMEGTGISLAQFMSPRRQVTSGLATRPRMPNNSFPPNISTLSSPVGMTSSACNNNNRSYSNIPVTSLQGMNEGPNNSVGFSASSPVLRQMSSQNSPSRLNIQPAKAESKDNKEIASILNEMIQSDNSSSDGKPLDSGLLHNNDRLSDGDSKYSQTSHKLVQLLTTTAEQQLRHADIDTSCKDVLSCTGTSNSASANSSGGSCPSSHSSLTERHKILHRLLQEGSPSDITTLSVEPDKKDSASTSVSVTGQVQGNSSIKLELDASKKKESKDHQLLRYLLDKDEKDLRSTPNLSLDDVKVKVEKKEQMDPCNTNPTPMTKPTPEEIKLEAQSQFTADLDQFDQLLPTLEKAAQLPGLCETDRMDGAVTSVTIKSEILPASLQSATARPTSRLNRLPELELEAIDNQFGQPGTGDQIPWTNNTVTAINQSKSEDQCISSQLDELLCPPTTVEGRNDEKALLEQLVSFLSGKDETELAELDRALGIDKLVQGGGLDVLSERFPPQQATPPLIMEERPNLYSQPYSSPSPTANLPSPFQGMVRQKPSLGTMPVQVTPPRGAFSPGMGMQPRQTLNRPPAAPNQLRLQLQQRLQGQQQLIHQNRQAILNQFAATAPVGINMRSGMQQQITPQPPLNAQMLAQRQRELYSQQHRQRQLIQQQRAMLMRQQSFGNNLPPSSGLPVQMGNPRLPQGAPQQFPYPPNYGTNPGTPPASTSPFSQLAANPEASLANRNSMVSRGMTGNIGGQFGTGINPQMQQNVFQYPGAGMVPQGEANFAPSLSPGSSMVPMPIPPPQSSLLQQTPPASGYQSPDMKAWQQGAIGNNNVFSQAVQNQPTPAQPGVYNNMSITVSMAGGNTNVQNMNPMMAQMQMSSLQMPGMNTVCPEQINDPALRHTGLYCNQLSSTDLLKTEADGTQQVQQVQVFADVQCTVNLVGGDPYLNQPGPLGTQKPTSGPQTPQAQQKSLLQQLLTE
SRC3 inh = human NCOA3 inhibition; Q9Y6Q9; HEK293 GAL4-SRC3 luciferase reporter, luminescence; inhibition, % at 3.6 µM; hit rate 0.17% among 360,000; AID 588352;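 active = inhibition above a per-campaign cutoff, the mean of all compounds plus 3 SD, cut at about 60% in these data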;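 note: 0% = DMSO-treated cells and 100% = gossypol-treated cells at 36 µM; higher means less SRC3-driven luciferase light from the GAL4 reporter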
Efflux pump mplx = blocks antifungal efflux pumps in multiplex yeast assay; S. cerevisiae Candida pump triplex, Nile Red efflux; inhibition, % at 10 µM; hit rate 0.44% among 330,000; AID 485275;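 active = plate passing quality check with inhibition over a set limit, or well fluorescence over plate mean plus 4 SD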;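 note: Nile Red retained in pooled yeast measured as flow cytometry median fluorescence; 0% = buffer negative control and 100% = Enniatin B positive control; higher means more Nile Red kept so more efflux inhibition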
COUP-TFII inh = NR2F2 (human) inhibition, primary screen. P24468. HEK293T NGFI-A luciferase reporter, luminescence. inhibition, % at 8.6 µM. hit rate 0.7% among 370,000. AID 686940;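 active = inhibition above a per-plate cutoff, mean inhibition of test wells between control levels plus 3 SD, cut at about 38% in these data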;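 note: cells cotransfected with COUP-TFII expression vector driving the NGFI-A reporter; 0% = median of COUP-TF2 test wells and 100% = reporter-only cells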
Gal4-VP16 ctr = counter-screen for COUP-TFII antagonists: inhibitors of VP16. shares compounds with COUP-TFII inh. HEK293 Gal4-VP16 luciferase reporter, luminescence. inhibition, % at 8.5 µM. hit rate 25% among 2,500. AID 687007; in the data active = inhibition above about 13%
COUP-TFII conf = confirmation of human COUP-TFII (NR2F2) inhibitors; AID 687008; shares compounds with COUP-TFII inh; inhibition, % at 8.5 µM; hit rate 45% among 2,500; HEK293 NGFI-A luciferase reporter, luminescence;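 active = mean inhibition over three repeats above a set limit taken from the earlier primary screen, cut at about 38% in these data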;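 note: 100% = cells given the luciferase reporter alone without the COUP-TF2 vector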
* hit, by the source's call; / = not tested or not shown. In the library only some 1.2% were active in any assay of this set; here they are far more common.

SMILES	NR5A2 inv ag	NCOA2 inhibitor	NCOA1 inh	SRC3 inh	Efflux pump mplx	COUP-TFII inh	Gal4-VP16 ctr	COUP-TFII conf
COc1cc(SC)ccc1C(=O)Nc1ncc(C)s1	-37	53*	-13	11	0	48*	-9	5
CC(C)(C)c1ccc(-c2nnc3sc(-c4ccccn4)nn23)cc1	-1	21	-5	-2	0	41*	-23	52*
O=C(Nc1ccc(F)cc1F)N1CCCN(c2ccc(C(F)(F)F)cn2)CC1	16	6	17	29	0	33	/	/
O=C(CSc1nnnn1C1CCCCC1)NCc1ccc2c(c1)OCO2	12	24	-17	1	0	-9	/	/
CCC(NC(=O)c1cc(COc2c(F)cccc2F)on1)c1ccncc1 (centres undefined)	-1	/	-6	-11	0	/	/	/
COc1cc(C(=O)N2CCN(c3cccc(C)c3C)CC2)cc(OC)c1OC	-6	1	0	-9	0	-26	/	/
C=CC[n+]1c(-c2ccc(OC)cc2)csc1NNC(=O)Nc1ccccc1	-29	-39	-60	-56	0	8	/	/
CC1OC2CC(=O)OC2C2=C1C(=O)c1c(O)cccc1C2=O (centres undefined)	104*	95*	91*	96*	/	107*	97*	110*
O=C(NC1CCCc2c1cnn2-c1ccccc1F)c1ccncc1 (centres undefined)	38	1	24	14	/	63*	14*	49*
Cn1nc(C(F)(F)F)c(C#N)c1N1CCN(c2ccccc2F)CC1	-11	-12	0	10	0	3	/	/
COc1ccc(NC(=O)CSc2nc3ccccc3c(=O)n2CCNC(C)=O)c(OC)c1	17	-1	-5	13	0	1	/	/
CC(=O)OCCN1c2ccccc2Sc2cnccc21	-12	37	21	36	/	37*	-5	12
Cc1ccc(NS(=O)(=O)c2ccc(C(=O)NC3CCN(Cc4ccccc4)CC3)cc2)cc1	38	-1	31	21	0	64*	1	49*
COC(=O)c1ccc(-c2nc3cc(N)ccc3o2)cc1	29	42	-40	-13	0	41*	22*	-11
Cc1cc(C)c(OCC(=O)OCC(=O)N2CCCc3ccccc32)c(C)c1	-5	-23	0	0	0	1	/	/
C(=N\Nc1nc2ccccc2s1)/c1ccccn1	/	69*	/	/	0	63*	70*	80*
O=C(c1ccccc1)c1ccc(OCC(O)CN2CCN(S(=O)(=O)N3CCCCC3)CC2)cc1 (centres undefined)	26	22	14	3	0	42*	-6	7
Cc1cc(C(F)(F)F)c(C#N)c(SCC(=O)Nc2nc3ccccc3s2)n1	32	10	20	41	0	56*	21*	57*
Cc1ccc(S(=O)(=O)CCC(=O)OCC(=O)NC(C)c2ccc(F)cc2)cc1 (centres undefined)	-5	6	-5	7	0	5	/	/
CC(=O)c1ccccc1C(=O)N1CCCC(C(=O)c2ccc(C(F)(F)F)cc2)C1 (centres undefined)	-38	-22	-23	-34	0	-3	/	/
C=C(C)COc1ccc(-c2[nH]ncc2-c2ccc(OC)cc2)c(O)c1	9	27	17	33	0	30	/	/
O=C(O)CCCN1C(=O)/C(=C/C=C/c2ccco2)SC1=S	0	17	-9	6	0	28	/	/
COc1ccc(Cl)cc1-c1cc(C(=O)Nc2ccc(C)c(NS(C)(=O)=O)c2)[nH]n1	8	25	14	2	/	38*	-10	-4
CCOc1ccc(-c2cc(CCCC(=O)Nc3cccc(OC)c3)no2)cc1	43	55*	5	0	0	42*	2	16
CC(=O)Nc1ccc(Nc2nc(-c3cc4ccccc4oc3=O)cs2)cc1	-55	-8	-25	-62	0	40*	-135	-68
SMILES	NR5A2 inv ag	NCOA2 inhibitor	NCOA1 inh	SRC3 inh	Efflux pump mplx	COUP-TFII inh	Gal4-VP16 ctr	COUP-TFII conf
COc1ccc(C2=NOC(C(=O)Nc3cccc(O)c3)C2)cc1 (centres undefined)	7	29	5	3	0	15	/	/
CCOC(=O)Cc1csc(NC(=O)/C=C/c2ccc(Cl)cc2)n1	-14	-2	-1	-11	0	44*	-66	5
COc1ccccc1Cc1c(C2CCCCC2)nc2cc(C)c(Br)c(C)n12	7	-16	/	/	/	4	/	/
CC(Sc1nc2ccccc2c(=O)n1C)C(=O)N(C)C1CCCCC1 (centres undefined)	28	26	18	12	0	46*	6	26
Cc1ccc(S(=O)(=O)N(C)C)cc1NC(=O)C(C)OC(=O)C1CCC1 (centres undefined)	6	6	2	9	0	-20	/	/
COc1cccc(CN(C)C(=O)c2cccc(S(=O)(=O)N3CCN(c4ccccc4)CC3)c2)c1OC	3	-1	4	32	/	52*	-1	21
O=C(/C=C/c1cccnc1)c1ccc([N+](=O)[O-])cc1	3	0	-18	16	0	7	/	/
OC[C@@H]1CN(Cc2ccc(-c3ccccc3)cc2)C[C@H](n2cnc3c(NCc4ccncc4)ncnc32)O1	3	26	25	8	/	59*	-4	39*
Cc1ccc(-n2nc(C)c3c2NC2=C(C(=O)CC(C)(C)C2)C3c2ccccc2OCC(=O)O)cc1 (centres undefined)	12	-17	2	20	0	8	/	/
CN(C)c1ccc(/C=N/N=C2/NC(=O)/C(=C/c3ccc([N+](=O)[O-])cc3)S2)cc1	-4	25	26	14	0	41*	-58	36
Cc1nn(-c2ccc(NC(=O)c3ccncc3)cc2)c(C)c1Cl	29	8	23	-10	0	67*	-6	58*
COc1ccc([C@H]2CC(=O)C=C(c3cc(C=O)ccc3OC)C2)cc1	5	-13	-4	0	0	12	/	/
O=C(NCCCN1CCC(Cc2ccccc2)CC1)C1CCC(=O)N1C1CCCC1 (centres undefined)	-6	13	4	-15	0	9	/	/
Cc1ccc2nc(-c3ccc4c(c3)OCCO4)cn2c1	10	70*	37	39	0	77*	54*	71*
Cc1nc2ccc(NC(=O)c3ccc(Cl)c(S(=O)(=O)N(C)c4ccccc4)c3)cc2s1	2	15	27	49	0	-3	/	/
COc1ccc(C(C)=O)cc1CSc1nnc(Nc2ccc(C)cc2)s1	-18	17	11	19	-1	42*	10	21
COc1ccc(C(=O)N2CCN(Cc3ccccc3C(F)(F)F)CC2)cc1	0	11	-10	-20	0	80*	-1	6
